Results taken from PubChem BioAssay AID1159580 (chemical genetic matrix, 2015).
Where “and” joins values, the source holds several entries; their conditions need not be identical. Identical values can stand only once. The whole screen tested about 5,500 compounds, of which about 2,000 (36%) were called active. Another 18% or so got no clear call; they are omitted. Cut-off read from the data, not from the text of the source: active = normalized growth mostly below about 0.91 (no sharp cut-off); inconclusive = no clear call, values can overlap the other calls; inactive = mostly above about 0.92. The list shows a part of the results.

Test: chemical genetic growth profiling, strain panel (AID 1159580);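 note: tested at 20 µM; growth read once vehicle control cultures reached saturation at 30 °C; 1 = growth at the plate median or of vehicle wells; lower values mean less growth of the strain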
Conditions: S. cerevisiae deletion strains, growth OD
[1] = locus YDR150W, strain NUM1, hits give low values
[2] = locus YGR078C, strain PAC10, hits give low values
[3] = locus YJR075W, strain HOC1, hits give low values
[4] = locus YMR307W, strain GAS1, hits give low values
[5] = locus YNL153C, strain GIM3, hits give low values
[6] = locus YPL241C, strain CIN2, hits give low values

Measured: normalized growth

CC(=O)c1c(O)c(C)c(O)c(Cc2c(O)c3c(c(C(=O)/C=C/c4ccccc4)c2O)OC(C)(C)C=C3)c1O
inactive: locus YAL013W, strain DEP1, hits give low values 0.909 | locus YAL040C, strain CLN3, hits give low values 1 | locus YDR363W, strain ESC2, hits give low values 0.999 | locus YER002W, strain NOP16, hits give low values 1.06 | [2] 0.989 | locus YGR229C, strain SMI1, hits give low values 0.876 | [5] 0.857 | locus YNL175C, strain NOP13, hits give low values 1.06 | locus YNL197C, strain WHI3, hits give low values 1.01 | locus YNL224C, strain SQS1, hits give low values 1.01 | locus YOR083W, strain WHI5 (second series), hits give low values 0.898
active: locus YCL061C, strain MRC1 (second series), hits give low values 0.917 | [1] 0.883 | [3] 0.877 | [4] 0.877 | locus YPL055C, strain LGE1, hits give low values 0.881 | [6] 0.902

COc1ccc(C(=O)CC(=O)O)c2c1C=CC(C)(C)O2
inactive: locus YAL021C, strain ccr4, hits give low values 1 | locus YAL026C, strain drs2, hits give low values 1 | locus YAL030W, strain snc1, hits give low values 0.992 | locus YBL061C, strain skt5, hits give low values 0.999 | locus YBR009C, strain hhf1, hits give low values 1.01 | locus YBR021W, strain FUR4, hits give low values 0.986 | locus YBR023C, strain chs3, hits give low values 1.01 | locus YBR171W, strain sec66, hits give low values 0.986 | locus YBR229C, strain ROT2, hits give low values 0.983 | locus YBR231C, strain swc5, hits give low values 0.987 | locus YBR279W, strain paf1, hits give low values 1.01 | locus YCL011C, strain gbp2, hits give low values 1.01 | locus YCL016C, strain dcc1, hits give low values 1.02 | locus YCL029C, strain bik1, hits give low values 0.997 | locus YCL061C, strain MRC1, hits give low values 1 | locus YCL069W, strain vba3, hits give low values 1.01 | locus YCR088W, strain abp1, hits give low values 0.995 | locus YDL005C, strain med2, hits give low values 0.983 | locus YDL035C, strain GPR1, hits give low values 1.02 | locus YDL040C, strain nat1, hits give low values 1 | locus YDL074C, strain BRE1, hits give low values 1 | locus YDL101C, strain DUN1, hits give low values 1.01 | locus YDL185W, strain tfp1, hits give low values 0.988 | locus YDL192W, strain arf1, hits give low values 0.996 | locus YDR001C, strain nth1, hits give low values 0.995 | locus YDR069C, strain doa4, hits give low values 0.984 | locus YDR101C, strain arx1, hits give low values 0.995 | locus YDR137W, strain rgp1, hits give low values 1.03 | [1] 0.999 | locus YDR159W, strain sac3, hits give low values 0.956 | locus YDR162C, strain NBP2, hits give low values 1.06 | locus YDR195W, strain ref2 0.962 | locus YDR297W, strain sur2, hits give low values 0.997 | locus YDR318W, strain mcm21, hits give low values 0.997 | locus YDR334W, strain swr1, hits give low values 0.997 | locus YDR335W, strain msn5, hits give low values 1.01 | locus YDR388W, hits give low values 1.01 | locus YDR392W, strain spt3, hits give low values 0.96 | locus YDR502C, strain sam2, hits give low values 1.02 | locus YEL003W, strain gim4, hits give low values 0.999 | locus YEL037C, strain rad23, hits give low values 0.999 | locus YEL061C, strain CIN8, hits give low values 0.998 | locus YER015W, strain faa2, hits give low values 1.01 | locus YER016W, strain bim1, hits give low values 0.99 | locus YER110C, hits give low values 0.977 | locus YER111C, strain swi4, hits give low values 1 | locus YER155C, strain BEM2 (second series), hits give low values 0.99 | locus YER155C, strain BEM2, hits give low values 0.983 | locus YER167W, strain BCK2, hits give low values 0.993 | locus YFR010W, strain ubp6, hits give low values 0.994 | locus YGL078C, strain dbp3, hits give low values 0.994 | locus YGL086W, strain mad1, hits give low values 0.99 | locus YGL167C, strain pmr1, hits give low values 0.994 | locus YGL173C, strain kem1, hits give low values 0.99 | locus YGL227W, strain vid30, hits give low values 0.981 | locus YGL240W, strain doc1, hits give low values 1.02 | locus YGL248W, strain PDE1, hits give low values 1 | locus YGL253W, strain hxk2, hits give low values 1 | [2] 1.03 | locus YGR135W, strain pre9, hits give low values 0.992 | locus YGR252W, strain gcn5, hits give low values 0.979 | locus YHR013C, strain ard1, hits give low values 1.02 | locus YHR027C, strain rpn1, hits give low values 0.982 | locus YHR030C, strain SLT2, hits give low values 0.997 | locus YHR079C, strain IRE1 (second series), hits give low values 0.991 | locus YHR079C, strain IRE1, hits give low values 0.987 | locus YHR094C, strain hxt1, hits give low values 1 | locus YHR129C, strain ARP1, hits give low values 0.998 | locus YHR142W, strain chs7, hits give low values 1 | locus YHR200W, strain rpn10, hits give low values 0.987 | locus YIL066C, strain RNR3, hits give low values 1.02 | locus YIL073C, strain SPO22, hits give low values 1.04 | locus YIL125W, strain kgd1, hits give low values 1.01 | locus YIR030C, strain dcg1, hits give low values 0.993 | locus YJL092W, strain hpr5, hits give low values 1 | locus YJL095W, strain BCK1 (second series), hits give low values 0.99 | locus YJL095W, strain BCK1, hits give low values 1.05 and 1.08 | locus YJL115W, strain asf1, hits give low values 1 | locus YJL129C, strain trk1, hits give low values 1 | locus YJL134W, strain LCB3, hits give low values 0.995 | locus YJL154C, strain vps35, hits give low values 0.996 | locus YJL164C, strain tpk1, hits give low values 1.01 | locus YJL166W, strain qcr8, hits give low values 1 | locus YJL168C, strain set2, hits give low values 0.998 | locus YJL187C, strain SWE1 (second series), hits give low values 1.02 | locus YJL187C, strain SWE1, hits give low values 1.01 | locus YJR043C, strain POL32, hits give low values 1.04 | locus YJR066W, strain TOR1, hits give low values 0.949 | [3] 1.02 | locus YKL009W, strain mrt4, hits give low values 1.03 | locus YKL068W, hits give low values 0.992 | locus YKL085W, strain MDH1 (second series), hits give low values 1 | locus YKL085W, strain MDH1, hits give low values 1 | locus YKL160W, strain elf1, hits give low values 1.01 | locus YKL190W, strain CNB1, hits give low values 0.994 | locus YKR001C, strain vps1, hits give low values 0.994 | locus YKR026C, strain gcn3, hits give low values 0.995 | locus YKR091W, strain srl3, hits give low values 0.997 | locus YLL001W, strain dnm1, hits give low values 1.01 | locus YLL026W, hits give low values 1 | locus YLL041C, strain sdh2, hits give low values 1.01 | locus YLR027C, strain aat2, hits give low values 1.01 | locus YLR039C, strain RIC1, hits give low values 1.08 | locus YLR058C, strain SHM2, hits give low values 0.996 | locus YLR102C, strain apc9, hits give low values 0.992 | locus YLR113W, strain HOG1, hits give low values 1.07 | locus YLR221C, strain rsa3, hits give low values 0.99 | locus YLR258W, strain gsy2, hits give low values 1 | locus YLR262C, strain YPT6 (second series), hits give low values 1.03 | locus YLR262C, strain YPT6, hits give low values 1.06 | locus YLR268W, strain sec22, hits give low values 1.01 | locus YLR320W, strain mms22, hits give low values 0.987 | locus YLR330W, strain CHS5, hits give low values 0.995 | locus YLR342W, strain FKS1 (second series), hits give low values 1 | locus YLR342W, strain FKS1, hits give low values 0.999 | locus YLR357W, strain rsc2, hits give low values 0.959 | locus YLR370C, strain arc18, hits give low values 1.03 | locus YLR371W, strain rom2, hits give low values 0.997 | locus YLR384C, strain iki3, hits give low values 0.99 | locus YLR418C, strain cdc73, hits give low values 0.998 | locus YML016C, strain PPZ1, hits give low values 0.99 | locus YML032C, strain rad52, hits give low values 1 | locus YML120C, strain ndi1, hits give low values 1.01 | locus YML124C, strain tub3, hits give low values 0.997 | locus YMR058W, strain fet3, hits give low values 1.01 | locus YMR078C, strain ctf18, hits give low values 0.977 | locus YMR125W, strain sto1, hits give low values 0.994 | locus YMR129W, hits give low values 1 | locus YMR205C, strain PFK2, hits give low values 1.01 | locus YMR223W, strain ubp8, hits give low values 1.01 | locus YMR231W, strain pep5, hits give low values 0.994 | locus YMR263W, strain SAP30, hits give low values 1.01 | [4] 0.939 | locus YNL067W, strain RPL9B, hits give low values 1.04 | locus YNL071W, strain lat1, hits give low values 1.01 | [5] 1.04 | locus YNL183C, strain NPR1, hits give low values 0.995 | locus YNL209W, strain ssb2, hits give low values 1.01 | locus YNL233W, strain BNI4, hits give low values 1.03 | locus YNL248C, strain rpa49, hits give low values 0.903 | locus YNL250W, strain rad50, hits give low values 0.981 | locus YNL271C, strain bni1, hits give low values 0.984 | locus YNL298W, strain CLA4, hits give low values 0.979 | locus YNL307C, strain MCK1, hits give low values 0.99 | locus YNL322C, strain KRE1 (second series), hits give low values 1.01 | locus YNL322C, strain KRE1, hits give low values 0.998 | locus YNR049C, strain mso1, hits give low values 1.02 | locus YNR052C, strain pop2, hits give low values 0.985 | locus YOL006C, strain TOP1, hits give low values 1.11 | locus YOL012C, strain htz1 0.738 | locus YOL147C, strain pex11, hits give low values 0.993 | locus YOR001W, strain rrp6, hits give low values 0.971 | locus YOR061W, strain CKA2, hits give low values 0.993 | locus YOR069W, strain VPS5, hits give low values 0.989 | locus YOR070C, strain gyp1, hits give low values 1 | locus YOR080W, strain dia2, hits give low values 0.994 | locus YOR083W, strain WHI5, hits give low values 1.01 | locus YOR106W, strain vam3, hits give low values 1.03 | locus YOR136W, strain idh2, hits give low values 0.985 | locus YOR144C, strain elg1, hits give low values 0.999 | locus YOR184W, strain ser1, hits give low values 1.03 | locus YOR231W, strain MKK1, hits give low values 0.994 | locus YOR265W, strain rbl2, hits give low values 1.02 | locus YOR270C, strain vph1, hits give low values 0.995 | locus YOR290C, strain snf2, hits give low values 0.997 | locus YOR316C, strain cot1, hits give low values 0.996 | locus YPL051W, strain arl3, hits give low values 1.01 | locus YPL078C, strain atp4, hits give low values 1.03 | locus YPL106C, strain sse1, hits give low values 0.987 | locus YPL240C, strain hsp82, hits give low values 0.999 | [6] 0.996 | locus YPL256C, strain CLN2, hits give low values 0.997 | locus YPR119W, strain clb2, hits give low values 1 | locus YPR141C, strain kar3, hits give low values 0.991 | locus YPR163C, strain tif3, hits give low values 0.992 | locus YPR167C, strain met16, hits give low values 0.995 | strain wtn01, hits give low values 0.991
